One experiment concerns the target COX10. Description: pooled miR-30 sensor sort-seq; sequence = guide strand. To be noted: shRNA.
TTATCTACCTACAATCCCTTTA returned a sensor-assay potency score (higher = more potent) of -0.2.

In the case of TCTGCGTCCACGTAGAAGCGGA, the sensor-assay potency score (higher = more potent) is -0.792.

For ATAATCTTGTTCTAAACCCAGC, the sensor-assay potency score (higher = more potent) is -0.854.

Turning to TCTAGTTCTATCAATTCCTTTT, the sensor-assay potency score (higher = more potent) was -0.971.

A further experiment has as its target COX19. Described as above. Particulars: shRNA.
ATTGTTATGAAGACACTTCATG returned a sensor-assay potency score (higher = more potent) of -0.941.

As for TTCACCTAAGTGATCCAGCGGG, the sensor-assay potency score (higher = more potent) was -0.488.

TTTTACATTCACCTAAGTGATC showed a sensor-assay potency score (higher = more potent) of -1.57.

TAGTCAAGTCTCCAAATCCCAG returned a sensor-assay potency score (higher = more potent) of -1.71.

With TTCTGCACAAAGCATTTTCAAA, the sensor-assay potency score (higher = more potent) is -1.5.

In turn, TAAATATTCTTTTGATTCCTTT registered a sensor-assay potency score (higher = more potent) of -0.553.

On to TATTGTTATGAAGACACTTCAT, for which the sensor-assay potency score (higher = more potent) is 0.108.

For ATGAATTTCTCTTTAAAGCTTT, the sensor-assay potency score (higher = more potent) was -0.368.

Regarding TAAAGCTTTTACATTCACCTAA, the sensor-assay potency score (higher = more potent) amounted to 0.0153.

ATCAATTTTCTCTCCATCCTGC: the sensor-assay potency score (higher = more potent) amounted to 0.0848.

Regarding TTCCACTAGTCAAGTCTCCAAA, the sensor-assay potency score (higher = more potent) is -0.858.

Turning to ATTATTGTTATGAAGACACTTC, the sensor-assay potency score (higher = more potent) is 0.267.

Another experiment has as its target COX4I2. Described as above. To be noted: shRNA.
On to TCGTCCGTCAAGGTGATCGGCT, for which the sensor-assay potency score (higher = more potent) was -1.37.

In the case of TGAAGAAGAAGACACAACCCAT, the sensor-assay potency score (higher = more potent) is -0.804.

In turn, TTCCTCAGCACCAAGCTCCAGG yielded a sensor-assay potency score (higher = more potent) of -0.515.

The sequence TTCATCTCCGCAAAGGTCTCAT displayed a sensor-assay potency score (higher = more potent) of -0.117.

In turn, TTCTTCTCATAGTCCCAGCGGG returned a sensor-assay potency score (higher = more potent) of -0.678.

Sequence TCAGCGTTGAGTTCTGTGCAGA came in with a sensor-assay potency score (higher = more potent) of -0.281.

TAGGGGGACATCTTCCCCCCAC had a sensor-assay potency score (higher = more potent) of -1.04.

On to TTGAGTTCTGTGCAGAAGGGCT, for which the sensor-assay potency score (higher = more potent) was -0.914.

As to TTCATGTCCAGCATGCGCTGCA, the sensor-assay potency score (higher = more potent) amounted to 0.312.

As for TCCACCTTTCCTCAGCACCAAG, the sensor-assay potency score (higher = more potent) was -2.06.

In turn, AAAGGTCTCATTGAACTGGAGC yielded a sensor-assay potency score (higher = more potent) of -0.86.

TCTCATTGAACTGGAGCCGGTA returned a sensor-assay potency score (higher = more potent) of -1.09.

Another experiment addresses COX6B2. The description is as above. Particulars: shRNA.
Take TACACGCGGAAATAGTACTCGC: the sensor-assay potency score (higher = more potent) was -0.697.

Take TTGATCTGCTCGTTCCAGCTCT: the sensor-assay potency score (higher = more potent) was -0.259.

For the sequence TCGTTCCAGCTCTCCACCCAGC, the sensor-assay potency score (higher = more potent) is -1.49.

TGGTAGTCCAGGAAGTTCTGGT: the sensor-assay potency score (higher = more potent) was -0.611.

Sequence TCCCGTTCTTGATCTGCTCGTT registered a sensor-assay potency score (higher = more potent) of -0.329.

The sequence TTACGGATCTGGTTCTGGCTGG displayed a sensor-assay potency score (higher = more potent) of 0.238.

Regarding TTCCAGCTCTCCACCCAGCTGA, the sensor-assay potency score (higher = more potent) is -0.84.

As to TGATCTGCTCGTTCCAGCTCTC, the sensor-assay potency score (higher = more potent) is -0.561.

Regarding TACGGATCTGGTTCTGGCTGGG, the sensor-assay potency score (higher = more potent) is -0.241.

Sequence TAGTACTCGCAGGGCTGCGTGC gave a sensor-assay potency score (higher = more potent) of -1.22.

TAGTCCAGGAAGTTCTGGTAGC: the sensor-assay potency score (higher = more potent) is -0.67.

With TTCTTGATCTGCTCGTTCCAGC, the sensor-assay potency score (higher = more potent) was -0.0146.

Values taken from the OligoGym collection.
Also: reference of the scale not given here.
